For two sequences, binding signal results are on record in article PMC7862700, “An all-to-all approach to the identification of sequence-specific readers for epigenetic DNA modifications on cytosine”.

What all share (test): DAPPL (digital affinity profiling via proximity ligation, sequencing); 10 mM Tris-HCl pH 7.5, 50 mM NaCl, 1 mM DTT, 4% glycerol, room temperature, 30 min; GST-TFs on glutathione beads, 16-mer random dsDNA library, 0.1% formaldehyde crosslink after washing; high values mean tight binding
The target in one assay is T1, FLI1 (Homo sapiens, UniProt Q01543 1-452).
T1 sequence: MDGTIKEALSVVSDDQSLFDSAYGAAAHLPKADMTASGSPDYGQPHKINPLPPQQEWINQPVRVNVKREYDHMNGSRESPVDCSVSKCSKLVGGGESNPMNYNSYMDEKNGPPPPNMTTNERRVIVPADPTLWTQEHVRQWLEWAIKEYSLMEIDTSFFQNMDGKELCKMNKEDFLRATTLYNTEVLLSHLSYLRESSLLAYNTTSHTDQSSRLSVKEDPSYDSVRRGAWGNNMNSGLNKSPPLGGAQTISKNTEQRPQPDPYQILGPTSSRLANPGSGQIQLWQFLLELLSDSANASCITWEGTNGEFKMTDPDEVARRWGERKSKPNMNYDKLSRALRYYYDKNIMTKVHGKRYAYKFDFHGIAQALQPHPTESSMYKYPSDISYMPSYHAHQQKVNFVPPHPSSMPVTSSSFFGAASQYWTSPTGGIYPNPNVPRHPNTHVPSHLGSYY
Particulars: protein: recombinant; tags: N-terminal GST; dsDNA, one strand shown. The method, boiled down: (§1)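 Beads coated with glutathione captured GST-fused human transcription factors that had been expressed in yeast, and the factors were then given DNA barcodes and pooled with a tag-only sample. The pools were incubated with 200 nmole of a random double-stranded 16-mer DNA library in Tris/NaCl/DTT/glycerol buffer for 30 min at room temperature, washed, crosslinked with 0.1% formaldehyde and proximity-ligated with BsaI/T4 ligase at 37 °C for 1 h. PCR amplification and Illumina NextSeq500 sequencing came last. Binding signal is each hexamer's read frequency for a factor divided by its frequency for the tag-only sample.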

Another assay deals with T2, GABPA (Homo sapiens, UniProt Q06546 1-454).
T2 sequence: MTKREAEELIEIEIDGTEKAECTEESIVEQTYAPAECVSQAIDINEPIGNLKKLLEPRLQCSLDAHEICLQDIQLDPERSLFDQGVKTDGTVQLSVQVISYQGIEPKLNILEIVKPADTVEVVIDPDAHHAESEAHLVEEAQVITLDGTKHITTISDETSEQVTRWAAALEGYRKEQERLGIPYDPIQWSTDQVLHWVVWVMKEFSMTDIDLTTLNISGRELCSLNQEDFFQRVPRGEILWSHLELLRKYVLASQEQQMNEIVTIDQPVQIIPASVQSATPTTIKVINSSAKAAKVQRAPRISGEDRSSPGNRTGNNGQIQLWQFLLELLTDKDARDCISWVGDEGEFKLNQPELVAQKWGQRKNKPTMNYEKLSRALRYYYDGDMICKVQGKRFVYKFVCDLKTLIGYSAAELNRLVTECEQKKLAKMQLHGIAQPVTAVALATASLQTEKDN
The note with it: protein: recombinant; tags: N-terminal GST; dsDNA, one strand shown. The method, boiled down:
as §1

The target of the next assay is ELF1 (Homo sapiens, UniProt P32519 1-619). Particulars: protein: recombinant; tags: N-terminal GST; dsDNA, one strand shown. Summed up: as §1
Another assay concerns the target T3, EHF (Homo sapiens, UniProt Q9NZC4 1-300).
T3 sequence: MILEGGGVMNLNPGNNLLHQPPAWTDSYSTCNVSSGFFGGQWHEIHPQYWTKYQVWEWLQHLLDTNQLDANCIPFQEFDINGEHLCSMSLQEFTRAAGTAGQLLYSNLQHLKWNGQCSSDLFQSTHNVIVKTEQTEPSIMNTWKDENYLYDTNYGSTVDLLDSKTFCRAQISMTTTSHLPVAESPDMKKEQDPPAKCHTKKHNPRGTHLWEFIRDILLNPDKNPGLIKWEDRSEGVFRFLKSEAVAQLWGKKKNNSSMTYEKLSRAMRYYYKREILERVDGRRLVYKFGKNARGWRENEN
The note with it: protein: recombinant; tags: N-terminal GST; dsDNA, one strand shown. Summed up: as §1

A further assay concerns the target SPI1 (Homo sapiens, UniProt P17947 1-270). Particulars: protein: recombinant; tags: N-terminal GST; dsDNA, one strand shown. Summed up:
as §1

In a further assay the target is SPIB (Homo sapiens, UniProt Q01892 1-262). Particulars: protein: recombinant; tags: N-terminal GST; dsDNA, one strand shown. Summed up:
as §1

A further assay deals with T4, FEV (Homo sapiens, UniProt Q99581 1-238).
T4 sequence: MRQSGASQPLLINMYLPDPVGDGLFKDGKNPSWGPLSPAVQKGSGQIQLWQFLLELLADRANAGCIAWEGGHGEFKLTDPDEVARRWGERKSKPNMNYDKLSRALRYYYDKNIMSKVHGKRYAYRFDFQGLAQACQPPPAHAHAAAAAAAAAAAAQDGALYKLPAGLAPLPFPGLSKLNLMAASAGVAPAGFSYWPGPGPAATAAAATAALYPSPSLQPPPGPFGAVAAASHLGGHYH
The note with it: protein: recombinant; tags: N-terminal GST; dsDNA, one strand shown. Summed up: as §1

For the next assay, the target named is ETV5 (Homo sapiens, UniProt P41161 1-510). Particulars: protein: recombinant; tags: N-terminal GST; dsDNA, one strand shown. The method, boiled down: as §1
In another assay the target is HSF1 (Homo sapiens, UniProt Q00613 1-529). Particulars: protein: recombinant; tags: N-terminal GST; chain copies: 3; dsDNA, one strand shown. Summed up: as §1
Another assay deals with T5, SPIC (Homo sapiens, UniProt Q8N5J4 1-248).
T5 sequence: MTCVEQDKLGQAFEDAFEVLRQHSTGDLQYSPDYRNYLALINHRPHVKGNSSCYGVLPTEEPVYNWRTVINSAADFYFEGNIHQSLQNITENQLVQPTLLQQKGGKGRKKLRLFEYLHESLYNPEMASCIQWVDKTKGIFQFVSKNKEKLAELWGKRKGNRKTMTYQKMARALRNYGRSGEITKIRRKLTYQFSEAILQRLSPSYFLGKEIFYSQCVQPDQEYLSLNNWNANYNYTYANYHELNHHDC
Particulars: protein: recombinant; tags: N-terminal GST; dsDNA, one strand shown. The method, boiled down:
as §1

For a further assay, the target named is ELF4 (Homo sapiens, UniProt Q99607 1-663). The note with it: protein: recombinant; tags: N-terminal GST; dsDNA, one strand shown. Summed up: as §1
Another assay has as its target T6, ELK4 (Homo sapiens, UniProt P28324-2 1-405).
T6 sequence: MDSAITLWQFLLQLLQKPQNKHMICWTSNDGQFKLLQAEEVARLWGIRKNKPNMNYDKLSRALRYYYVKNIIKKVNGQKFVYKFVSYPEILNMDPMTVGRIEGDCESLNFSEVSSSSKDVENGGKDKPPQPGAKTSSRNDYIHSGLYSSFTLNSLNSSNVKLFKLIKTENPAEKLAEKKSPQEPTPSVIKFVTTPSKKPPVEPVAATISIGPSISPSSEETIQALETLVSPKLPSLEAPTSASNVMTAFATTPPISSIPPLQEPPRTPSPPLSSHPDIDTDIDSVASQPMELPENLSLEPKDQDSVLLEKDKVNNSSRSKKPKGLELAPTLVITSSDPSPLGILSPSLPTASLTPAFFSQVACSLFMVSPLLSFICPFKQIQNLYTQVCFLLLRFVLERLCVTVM
The note with it: protein: recombinant; tags: N-terminal GST; dsDNA, one strand shown. The method, boiled down:
as §1

The target in another assay is T7, ETV2 (Homo sapiens, UniProt O00321 1-342).
T7 sequence: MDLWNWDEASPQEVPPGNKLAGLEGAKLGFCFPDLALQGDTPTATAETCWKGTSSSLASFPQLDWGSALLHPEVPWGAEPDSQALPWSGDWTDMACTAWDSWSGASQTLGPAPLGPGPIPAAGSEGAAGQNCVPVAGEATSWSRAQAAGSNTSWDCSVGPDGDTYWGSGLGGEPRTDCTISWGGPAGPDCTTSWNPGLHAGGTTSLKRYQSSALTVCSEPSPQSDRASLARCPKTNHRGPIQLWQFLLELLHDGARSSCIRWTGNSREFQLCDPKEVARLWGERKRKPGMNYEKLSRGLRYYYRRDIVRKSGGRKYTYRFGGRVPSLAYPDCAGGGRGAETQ
The note with it: protein: recombinant; tags: N-terminal GST; dsDNA, one strand shown. The method, boiled down: as §1

For another assay, the target named is T8, ELF3 (Homo sapiens, UniProt P78545 1-371).
T8 sequence: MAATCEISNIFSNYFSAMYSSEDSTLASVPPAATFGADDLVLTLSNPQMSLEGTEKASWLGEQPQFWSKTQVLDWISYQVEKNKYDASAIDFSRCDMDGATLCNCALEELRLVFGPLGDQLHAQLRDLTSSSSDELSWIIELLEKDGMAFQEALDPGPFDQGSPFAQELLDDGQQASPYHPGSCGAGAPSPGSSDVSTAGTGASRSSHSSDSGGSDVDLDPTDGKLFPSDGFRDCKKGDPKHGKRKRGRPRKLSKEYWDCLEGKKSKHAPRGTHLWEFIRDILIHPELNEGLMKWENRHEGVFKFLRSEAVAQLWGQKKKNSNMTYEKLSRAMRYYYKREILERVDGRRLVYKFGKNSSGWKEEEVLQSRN
Particulars: protein: recombinant; tags: N-terminal GST; dsDNA, one strand shown. The method, boiled down:
as §1

The target of the next assay is ETV1 (Homo sapiens, UniProt P50549 1-477). The note with it: protein: recombinant; tags: N-terminal GST; dsDNA, one strand shown. Summed up:
as §1

A further assay deals with T9, ERG (Homo sapiens, UniProt P11308 1-479).
T9 sequence: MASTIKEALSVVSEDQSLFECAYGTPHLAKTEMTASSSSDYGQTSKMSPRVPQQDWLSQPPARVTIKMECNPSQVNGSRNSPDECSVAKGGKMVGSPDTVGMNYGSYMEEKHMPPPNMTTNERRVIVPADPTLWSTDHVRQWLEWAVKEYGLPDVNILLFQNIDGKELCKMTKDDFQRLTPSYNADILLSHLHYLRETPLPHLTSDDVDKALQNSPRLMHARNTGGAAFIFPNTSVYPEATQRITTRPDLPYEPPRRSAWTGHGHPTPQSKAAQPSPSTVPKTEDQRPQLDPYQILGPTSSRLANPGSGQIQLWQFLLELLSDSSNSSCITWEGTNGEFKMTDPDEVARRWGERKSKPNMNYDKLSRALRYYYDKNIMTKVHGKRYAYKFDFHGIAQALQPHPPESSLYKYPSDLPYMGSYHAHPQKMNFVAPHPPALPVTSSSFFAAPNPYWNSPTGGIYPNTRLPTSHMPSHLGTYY
Particulars: protein: recombinant; tags: N-terminal GST; dsDNA, one strand shown. Summed up: as §1

The target of another assay is T10, ELK3 (Homo sapiens, UniProt P41970 1-407).
T10 sequence: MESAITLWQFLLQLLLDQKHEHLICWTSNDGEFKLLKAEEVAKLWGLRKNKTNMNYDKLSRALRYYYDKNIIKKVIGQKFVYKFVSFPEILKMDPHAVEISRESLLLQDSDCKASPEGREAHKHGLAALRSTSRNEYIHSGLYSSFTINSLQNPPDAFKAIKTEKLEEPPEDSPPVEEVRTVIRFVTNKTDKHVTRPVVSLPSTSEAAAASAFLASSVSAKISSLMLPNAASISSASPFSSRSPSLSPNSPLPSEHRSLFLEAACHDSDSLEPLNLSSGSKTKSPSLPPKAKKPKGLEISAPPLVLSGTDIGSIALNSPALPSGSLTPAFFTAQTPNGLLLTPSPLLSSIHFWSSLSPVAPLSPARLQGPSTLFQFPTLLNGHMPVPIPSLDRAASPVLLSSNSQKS
The note with it: protein: recombinant; tags: N-terminal GST; dsDNA, one strand shown. Summed up: as §1

For a further assay, the target named is CRX (Homo sapiens, UniProt O43186 1-299). Particulars: protein: recombinant; tags: N-terminal GST; dsDNA, one strand shown. The method, boiled down:
as §1

Sequence of ELF1 (P32519 whole entry): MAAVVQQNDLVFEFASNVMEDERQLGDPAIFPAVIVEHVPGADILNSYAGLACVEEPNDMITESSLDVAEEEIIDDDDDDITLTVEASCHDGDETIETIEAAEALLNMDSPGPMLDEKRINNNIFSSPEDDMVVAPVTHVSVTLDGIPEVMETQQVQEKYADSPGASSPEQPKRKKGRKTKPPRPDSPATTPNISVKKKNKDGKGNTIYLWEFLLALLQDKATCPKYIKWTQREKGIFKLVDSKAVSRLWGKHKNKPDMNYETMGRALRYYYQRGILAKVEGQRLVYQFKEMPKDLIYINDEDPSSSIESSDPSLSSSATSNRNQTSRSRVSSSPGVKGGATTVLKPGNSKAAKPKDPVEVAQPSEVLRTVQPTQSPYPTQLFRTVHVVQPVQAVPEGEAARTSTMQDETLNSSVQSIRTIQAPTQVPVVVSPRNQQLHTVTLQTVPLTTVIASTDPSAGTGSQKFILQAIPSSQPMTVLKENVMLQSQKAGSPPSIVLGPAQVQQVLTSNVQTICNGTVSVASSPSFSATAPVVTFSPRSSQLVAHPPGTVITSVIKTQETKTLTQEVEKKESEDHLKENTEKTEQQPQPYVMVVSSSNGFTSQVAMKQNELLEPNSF
Sequence of SPIB (Q01892 whole entry): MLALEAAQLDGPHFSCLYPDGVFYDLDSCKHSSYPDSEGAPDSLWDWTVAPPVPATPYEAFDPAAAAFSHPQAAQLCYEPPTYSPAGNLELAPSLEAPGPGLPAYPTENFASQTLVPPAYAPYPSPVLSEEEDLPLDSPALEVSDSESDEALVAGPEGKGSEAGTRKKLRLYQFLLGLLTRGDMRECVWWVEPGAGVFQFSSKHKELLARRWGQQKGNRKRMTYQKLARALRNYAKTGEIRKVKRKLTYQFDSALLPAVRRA
Sequence of ETV1 (P50549 whole entry): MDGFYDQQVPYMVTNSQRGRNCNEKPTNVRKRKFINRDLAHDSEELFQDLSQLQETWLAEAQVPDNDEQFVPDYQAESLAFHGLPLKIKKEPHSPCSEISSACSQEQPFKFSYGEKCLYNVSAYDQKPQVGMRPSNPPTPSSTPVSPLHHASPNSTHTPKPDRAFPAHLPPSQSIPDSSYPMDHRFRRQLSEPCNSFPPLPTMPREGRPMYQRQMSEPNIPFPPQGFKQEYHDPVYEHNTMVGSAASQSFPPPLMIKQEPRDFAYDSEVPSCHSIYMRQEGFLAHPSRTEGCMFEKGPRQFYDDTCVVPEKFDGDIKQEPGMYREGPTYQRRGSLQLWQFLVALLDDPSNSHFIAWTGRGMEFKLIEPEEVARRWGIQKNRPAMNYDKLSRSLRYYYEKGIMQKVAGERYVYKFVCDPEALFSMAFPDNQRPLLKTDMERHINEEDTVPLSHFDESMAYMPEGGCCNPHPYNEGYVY
Sequence of HSF1 (Q00613 whole entry): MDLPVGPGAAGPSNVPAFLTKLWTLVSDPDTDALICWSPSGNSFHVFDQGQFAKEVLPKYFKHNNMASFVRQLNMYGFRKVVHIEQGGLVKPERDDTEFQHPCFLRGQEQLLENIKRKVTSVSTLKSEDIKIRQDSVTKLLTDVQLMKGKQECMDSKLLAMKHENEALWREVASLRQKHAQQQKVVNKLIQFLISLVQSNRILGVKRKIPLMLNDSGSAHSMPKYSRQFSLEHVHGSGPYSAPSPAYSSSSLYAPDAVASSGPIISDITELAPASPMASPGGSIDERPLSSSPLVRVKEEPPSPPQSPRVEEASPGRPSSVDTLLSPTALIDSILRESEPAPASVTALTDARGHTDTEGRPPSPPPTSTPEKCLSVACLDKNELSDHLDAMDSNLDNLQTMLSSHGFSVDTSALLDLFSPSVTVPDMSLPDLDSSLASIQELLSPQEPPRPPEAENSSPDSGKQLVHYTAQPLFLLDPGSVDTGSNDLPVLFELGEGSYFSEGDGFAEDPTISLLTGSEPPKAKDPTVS
Sequence of ELF4 (Q99607 whole entry): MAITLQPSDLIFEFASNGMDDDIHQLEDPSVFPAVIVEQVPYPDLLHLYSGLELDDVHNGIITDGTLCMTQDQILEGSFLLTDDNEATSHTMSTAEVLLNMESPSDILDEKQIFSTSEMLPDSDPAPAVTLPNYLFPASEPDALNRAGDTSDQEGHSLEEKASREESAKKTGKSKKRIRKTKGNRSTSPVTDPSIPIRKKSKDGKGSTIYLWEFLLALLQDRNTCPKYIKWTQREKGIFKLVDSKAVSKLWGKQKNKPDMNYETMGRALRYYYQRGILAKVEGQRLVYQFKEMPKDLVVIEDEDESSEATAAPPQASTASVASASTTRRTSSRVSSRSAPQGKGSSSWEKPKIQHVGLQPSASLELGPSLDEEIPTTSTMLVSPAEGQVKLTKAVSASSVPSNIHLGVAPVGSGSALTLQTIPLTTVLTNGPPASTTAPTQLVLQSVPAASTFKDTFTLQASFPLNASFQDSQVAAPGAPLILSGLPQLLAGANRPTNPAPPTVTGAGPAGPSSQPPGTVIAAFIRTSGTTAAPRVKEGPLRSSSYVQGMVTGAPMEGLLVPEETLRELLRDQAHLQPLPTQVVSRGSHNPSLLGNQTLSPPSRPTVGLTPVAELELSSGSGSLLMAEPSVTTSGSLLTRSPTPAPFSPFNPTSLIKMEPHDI
Sequence of ETV5 (P41161 whole entry): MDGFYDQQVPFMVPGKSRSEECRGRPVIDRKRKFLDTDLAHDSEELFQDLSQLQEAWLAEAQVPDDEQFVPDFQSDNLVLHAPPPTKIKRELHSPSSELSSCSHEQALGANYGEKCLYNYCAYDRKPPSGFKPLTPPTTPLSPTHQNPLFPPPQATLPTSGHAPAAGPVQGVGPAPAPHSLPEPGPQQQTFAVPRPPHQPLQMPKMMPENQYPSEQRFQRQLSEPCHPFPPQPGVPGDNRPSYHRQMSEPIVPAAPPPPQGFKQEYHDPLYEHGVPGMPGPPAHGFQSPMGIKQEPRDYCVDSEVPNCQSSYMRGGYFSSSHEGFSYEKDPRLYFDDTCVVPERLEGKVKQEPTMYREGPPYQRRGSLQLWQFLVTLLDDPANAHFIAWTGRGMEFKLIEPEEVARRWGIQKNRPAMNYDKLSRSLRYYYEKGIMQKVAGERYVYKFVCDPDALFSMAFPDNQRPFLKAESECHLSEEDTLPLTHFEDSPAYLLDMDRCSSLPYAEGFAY
Sequence of CRX (O43186 whole entry): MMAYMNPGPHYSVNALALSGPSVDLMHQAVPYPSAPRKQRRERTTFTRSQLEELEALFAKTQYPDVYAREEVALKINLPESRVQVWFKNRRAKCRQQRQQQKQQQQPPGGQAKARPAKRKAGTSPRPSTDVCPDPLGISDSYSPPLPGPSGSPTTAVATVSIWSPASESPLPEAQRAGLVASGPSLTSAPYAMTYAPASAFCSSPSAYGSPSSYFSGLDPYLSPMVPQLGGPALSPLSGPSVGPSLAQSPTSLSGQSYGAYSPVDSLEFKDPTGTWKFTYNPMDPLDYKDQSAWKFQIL

With ATGCTG, the binding signal was 1.09 fold enrichment (6-mer frequency, TF over GST control) with FLI1; 1.07 fold enrichment (6-mer frequency, TF over GST control) with GABPA; 1.13 fold enrichment (6-mer frequency, TF over GST control) with ELF1; 1.22 fold enrichment (6-mer frequency, TF over GST control) in the assay with EHF; 1.07 fold enrichment (6-mer frequency, TF over GST control) with SPI1; 1.05 fold enrichment (6-mer frequency, TF over GST control) in the assay with SPIB. For the same sequence, the binding signal in the assay with FEV was 1.06 fold enrichment (6-mer frequency, TF over GST control); with ETV5, 1.13 fold enrichment (6-mer frequency, TF over GST control); with HSF1, 1.02 fold enrichment (6-mer frequency, TF over GST control); with SPIC it was 1.14 fold enrichment (6-mer frequency, TF over GST control); with ELF4, 1.06 fold enrichment (6-mer frequency, TF over GST control); with ELK4, 1.26 fold enrichment (6-mer frequency, TF over GST control). Besides, the binding signal with ETV2 was 1.19 fold enrichment (6-mer frequency, TF over GST control); with ELF3, 1.26 fold enrichment (6-mer frequency, TF over GST control); in the assay with ETV1, 1.06 fold enrichment (6-mer frequency, TF over GST control).

For the sequence GAATCT, the binding signal was 1.03 fold enrichment (6-mer frequency, TF over GST control) with FLI1; 1.15 fold enrichment (6-mer frequency, TF over GST control) with GABPA; 1.04 fold enrichment (6-mer frequency, TF over GST control) with ERG; 1.04 fold enrichment (6-mer frequency, TF over GST control) with ELF1; 1.06 fold enrichment (6-mer frequency, TF over GST control) in the assay with EHF; 1.07 fold enrichment (6-mer frequency, TF over GST control) in the assay with SPI1. The binding signal with SPIB is 1.1 fold enrichment (6-mer frequency, TF over GST control); with ELK3, 1.08 fold enrichment (6-mer frequency, TF over GST control); with FEV, 1.03 fold enrichment (6-mer frequency, TF over GST control); with ETV5, 1.13 fold enrichment (6-mer frequency, TF over GST control); with HSF1, 1.76 fold enrichment (6-mer frequency, TF over GST control); with SPIC it was 1.05 fold enrichment (6-mer frequency, TF over GST control). The binding signal was 1.07 fold enrichment (6-mer frequency, TF over GST control) in the assay with ELF4; 1.08 fold enrichment (6-mer frequency, TF over GST control) with ELK4; 1.2 fold enrichment (6-mer frequency, TF over GST control) with ETV2; 1.03 fold enrichment (6-mer frequency, TF over GST control) in the assay with ELF3; 1.21 fold enrichment (6-mer frequency, TF over GST control) with CRX; 1.08 fold enrichment (6-mer frequency, TF over GST control) in the assay with ETV1.
